Inconclusive results are not listed. Values without a mark were called inactive. The source made the active and inactive calls. Calls come from the whole dose curve; as a rule, active = well fitted activation curve with a large enough effect; inconclusive = small, poorly fitted or top-dose-only effect; inactive = no such curve, though single readings can be large or run the other way.
What follows are molecules tested against Cellular tumor antigen p53 (Homo sapiens) (UniProt P04637) (assay: Primary qHTS for small molecule compounds that upregulate eGFP-tagged delta133p53alpha (in N-terminal) cells. (AID 2060322; note: nearly all actives have a fitted effect of over 75% in size;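 for activation: series mostly up to about 56 µM; 0% = DMSO vehicle and 100% = reference activator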)). Settings: NCI-H358 eGFP-delta133p53alpha fluorescence, 24 h; activation: hits give high values.
Cellular tumor antigen p53 (Homo sapiens), sequence (P04637 whole entry, looked up): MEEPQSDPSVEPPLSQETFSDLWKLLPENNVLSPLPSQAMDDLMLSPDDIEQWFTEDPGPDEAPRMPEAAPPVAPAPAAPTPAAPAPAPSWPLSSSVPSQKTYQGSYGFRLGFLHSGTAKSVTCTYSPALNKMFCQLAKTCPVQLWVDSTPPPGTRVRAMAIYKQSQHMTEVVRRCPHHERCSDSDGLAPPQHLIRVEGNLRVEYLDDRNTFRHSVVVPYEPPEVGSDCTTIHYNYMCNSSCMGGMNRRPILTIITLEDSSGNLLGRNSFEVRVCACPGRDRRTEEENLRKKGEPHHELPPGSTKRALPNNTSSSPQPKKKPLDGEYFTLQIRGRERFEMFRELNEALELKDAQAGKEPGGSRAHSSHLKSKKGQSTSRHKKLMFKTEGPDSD
Outline: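 NCI-H358 cells pre-induced 24 h with 10 ng/ml doxycycline for eGFP-delta133p53alpha, plated dox-free and exposed 24 h at 37C to titrated compounds. Fixed, Hoechst-stained; gated GFP peak intensity by laser scanning cytometry, normalized to DMSO (0%) and 57.5 uM 5-azacytidine (100%).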
Work on `CON=C(C(=O)N[C@@H]1C(=O)N2C(C(=O)OCOC(=O)C(C)(C)C)=C(C=Cc3scnc3C)CS[C@H]12)c1csc(N)n1` yielded an activation of -6.48%. In the case of `CCC(C(=O)OCCN1CCOC(c2ccccc2)C1C)c1ccccc1` (stereo not drawn), the activation is reported as -7.53%. For `CO[C@@H]1C(N(C)C(=O)c2ccccc2)C[C@H]2O[C@]1(C)n1c3ccccc3c3c4c(c5c6ccccc6n2c5c31)C(=O)NC4=O` (stereo partly drawn), the Potency was 9.68 µM (active). For `O=S(=O)(O)c1ccc2nc(-c3ccccc3)[nH]c2c1`, the activation was 23.2%. With `Cc1[nH]cnc1-c1ccc(Cl)cc1` the activation was 15.3%. `C[C@H]1O[C@H](O[C@H]2[C@H](O)[C@@H](O)[C@@H](O[C@H]3[C@H](O)[C@@H](O)C(O)O[C@H]3CO)O[C@H]2CO)[C@H](O)[C@@H](O)[C@H]1N[C@H]1C=C(CO)[C@@H](O)[C@H](O)[C@@H]1O` (stereo partly drawn) gave an activation of 140%. With `CCCC(CCC)(C(=O)OCC)C(=O)OCC` the activation was -3.95%. `Cc1ncc(CO)c(C=O)c1O` gave an activation of -3.35%. With `COc1cc(C=C2CCC/C(=C\c3ccc(O)c(OC)c3)C2=O)ccc1O` the Potency was 19.5 µM (active). `CN1C(=O)CC(c2ccccc2)C1=O` (stereo not drawn) gave an activation of 10.7%. Molecule `O=c1[nH]c2ccccc2c(=O)n1CCCl` has an activation of 6.21%. For `CNC(=O)[C@H](CC1=CN=C2C=CCC=C12)NC(=O)[C@@H](CC(=O)NO)CC(C)C`, the activation was 3.1%. For `CC(=O)OCC(=O)[C@@]1(O)[C@H](OC(C)=O)C[C@H]2[C@@H]3CCC4=CC(=O)C=C[C@]4(C)[C@@]3(F)[C@@H](O)C[C@@]21C`, the activation was 4.18%.
Potency is the fitted concentration of half-maximal effect.
